The record followed here is PubChem BioAssay AID1159580 (chemical genetic matrix, 2015).

Out of some 5,500 compounds screened, about 2,000 (36%) were called active. Not shown: some 18% with an inconclusive outcome. This is one part of the list. Unmarked numbers belong to inactive results. Cut-off read from the data, not from the text of the source: active = normalized growth mostly below about 0.91 (no sharp cut-off); inconclusive = no clear call, values can overlap the other calls; inactive = mostly above about 0.92.

The nature of this experiment: chemical genetic growth profiling, strain panel (AID 1159580).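 Note: tested at 20 µM; growth read once vehicle control cultures reached saturation at 30 °C; 1 = growth at the plate median or of vehicle wells; lower values mean less growth of the strain.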 The conditions noted are these: growth OD.
Setting [1] is: S. cerevisiae deletion strains, locus YAL013W, strain DEP1, stronger effect = lower value.
The mark [2] stands for this setting: S. cerevisiae deletion strains, locus YBR229C, strain ROT2, stronger effect = lower value.
The mark [3] stands for this setting: S. cerevisiae deletion strains, locus YDL101C, strain DUN1, stronger effect = lower value.
Setting [4] is: S. cerevisiae deletion strains, locus YDL134C, strain PPH21, stronger effect = lower value.
The mark [5] stands for this setting: S. cerevisiae deletion strains, locus YDR150W, strain NUM1, stronger effect = lower value.
Setting [6] is: S. cerevisiae deletion strains, locus YEL061C, strain CIN8, stronger effect = lower value.
[7] abbreviates: S. cerevisiae deletion strains, locus YGR078C, strain PAC10, stronger effect = lower value.
[8] abbreviates: S. cerevisiae deletion strains, locus YHR030C, strain SLT2, stronger effect = lower value.
[9] abbreviates: S. cerevisiae deletion strains, locus YHR087W, strain rtc3, stronger effect = lower value.
Setting [10] is: S. cerevisiae deletion strains, locus YJL187C, strain SWE1, stronger effect = lower value.
[11] abbreviates: S. cerevisiae deletion strains, locus YJR043C, strain POL32, stronger effect = lower value.
The mark [12] stands for this setting: S. cerevisiae deletion strains, locus YJR075W, strain HOC1, stronger effect = lower value.
Setting [13] is: S. cerevisiae deletion strains, locus YLR039C, strain RIC1, stronger effect = lower value.
The mark [14] stands for this setting: S. cerevisiae deletion strains, locus YLR058C, strain SHM2 (second series), stronger effect = lower value.
Where [15] appears, read: S. cerevisiae deletion strains, locus YLR085C, strain ARP6, stronger effect = lower value.
Setting [16] is: S. cerevisiae deletion strains, locus YLR262C, strain YPT6, stronger effect = lower value.
Where [17] appears, read: S. cerevisiae deletion strains, locus YML094W, strain GIM5, stronger effect = lower value.
Setting [18] is: S. cerevisiae deletion strains, locus YMR219W, strain ESC1, stronger effect = lower value.
[19] abbreviates: S. cerevisiae deletion strains, locus YMR263W, strain SAP30, stronger effect = lower value.
The mark [20] stands for this setting: S. cerevisiae deletion strains, locus YNL153C, strain GIM3, stronger effect = lower value.
[21] abbreviates: S. cerevisiae deletion strains, locus YNL298W, strain CLA4 (second series), stronger effect = lower value.
Setting [22] is: S. cerevisiae deletion strains, locus YNL322C, strain KRE1, stronger effect = lower value.
The mark [23] stands for this setting: S. cerevisiae deletion strains, locus YNR030W, strain Alg12, stronger effect = lower value.
Where [24] appears, read: S. cerevisiae deletion strains, locus YPL055C, strain LGE1, stronger effect = lower value.
Setting [25] is: S. cerevisiae deletion strains, locus YPL241C, strain CIN2, stronger effect = lower value.
Where [26] appears, read: S. cerevisiae deletion strains, locus YPR135W, strain CTF4, stronger effect = lower value.
[27] abbreviates: S. cerevisiae deletion strains, locus YAL040C, strain CLN3, stronger effect = lower value.
The mark [28] stands for this setting: S. cerevisiae deletion strains, locus YCL061C, strain MRC1 (second series), stronger effect = lower value.
Setting [29] is: S. cerevisiae deletion strains, locus YDR363W, strain ESC2, stronger effect = lower value.
Where [30] appears, read: S. cerevisiae deletion strains, locus YER002W, strain NOP16, stronger effect = lower value.
The mark [31] stands for this setting: S. cerevisiae deletion strains, locus YMR307W, strain GAS1, stronger effect = lower value.
Setting [32] is: S. cerevisiae deletion strains, locus YNL128W, strain TEP1, stronger effect = lower value.
Setting [33] is: S. cerevisiae deletion strains, locus YNL175C, strain NOP13, stronger effect = lower value.
[34] abbreviates: S. cerevisiae deletion strains, locus YNL197C, strain WHI3, stronger effect = lower value.
Where [35] appears, read: S. cerevisiae deletion strains, locus YNL224C, strain SQS1, stronger effect = lower value.
[36] abbreviates: S. cerevisiae deletion strains, locus YOR083W, strain WHI5 (second series), stronger effect = lower value.

For `N#Cc1ccc([N+](=O)[O-])s1`, the normalized growth runs as follows: under setting [1], 0.726 (active); under setting [2], 0.446 (active); under setting [3], 0.201 (active); under setting [4], 0.0493 (active); under setting [5], 0.681 (active); under setting [6], 0.194 (active). The normalized growth by setting is: under setting [7], 0.385 (active); (S. cerevisiae deletion strains, locus YGR229C, strain SMI1, stronger effect = lower value) 0.992; under setting [8], 0.0826 (active); under setting [9], 0.379 (active); under setting [10], 0.261 (active); under setting [11], 0.564 (active). In addition, the normalized growth reads like this: under setting [12], 0.198 (active); (S. cerevisiae deletion strains, locus YKL190W, strain CNB1, stronger effect = lower value) 0.0802 (active); under setting [13], 0.346 (active); under setting [14], 0.461 (active); under setting [15], 0.121 (active); under setting [16], 0.588 (active). In addition, the normalized growth was 0.271 (active) under setting [17]; 0.7 (active) under setting [18]; 0.46 (active) under setting [19]; 0.382 (active) under setting [20]; 0.105 (active) under setting [21]; 1.01 under setting [22]. Also, the normalized growth by setting is: under setting [23], 0.096 (active); (S. cerevisiae deletion strains, locus YOL006C, strain TOP1, stronger effect = lower value) 0.115 (active); under setting [24], 0.547 (active); under setting [25], 0.0815 (active); under setting [26], 0.186 (active).
With `N#CC(C#N)=Cc1ccc([N+](=O)[O-])c(O)c1`, the normalized growth is 1.04 under setting [27]; 0.991 under setting [28]; 0.968 under setting [29]; 0.956 under setting [30]; 1.01 under setting [31]; 0.966 under setting [32]. The normalized growth under setting [33] was 0.953; the normalized growth under setting [34] was 0.955; the normalized growth under setting [35] was 0.988; the normalized growth under setting [36] was 0.992; the normalized growth under setting [25] is 0.988.
Take `CN1CCc2ccccc2Cc2[nH]c3ccccc3c2CC1`: the normalized growth by setting is: under setting [1], 1.01; under setting [27], 1.04; under setting [28], 1.01; under setting [5], 1.01; under setting [29], 0.97; under setting [30], 0.996. The normalized growth was 0.994 under setting [7]; 1.01 under setting [32]; 1.03 under setting [20]; 1.01 under setting [33]; 1.01 under setting [34]; 0.996 under setting [35]. Besides, the normalized growth was 1.02 under setting [22], 0.998 under setting [36], 1.01 under setting [24] and 1.01 under setting [25].
Consider `O=C1CCCc2c1c1ccccc1n2Cc1ccccc1`, for which the normalized growth reads like this: under setting [1], 0.99; under setting [2], 0.978; under setting [3], 0.974; under setting [4], 0.989; under setting [5], 0.893; under setting [6], 0.961. Further, the normalized growth was 0.972 under setting [7]; 0.712 under setting [8]; 0.965 under setting [9]; 0.992 under setting [10]; 0.996 under setting [11]; 0.98 under setting [12]. Besides, the normalized growth was 0.753 (active) under setting [13]; 0.997 under setting [14]; 0.889 under setting [15]; 0.75 (active) under setting [16]; 0.91 under setting [17]; 0.975 under setting [18]. Further, the normalized growth under setting [19] is 0.94; the normalized growth under setting [31] was 0.973; the normalized growth under setting [20] was 0.98; the normalized growth under setting [21] was 0.95; the normalized growth under setting [22] was 0.974; the normalized growth under setting [23] was 0.951. The normalized growth was 0.933 under setting [24]; 0.987 under setting [25]; 0.839 under setting [26]; 0.974 (S. cerevisiae strains, strain wild type, stronger effect = lower value).
